Data reported in the supplement of paper PMC9694430.
Values joined by “and” are separate entries in the source; they are usually repeats but may differ in a detail not shown here. Equal entries are not always repeated. Structures can show the parent of a compound that is named as a salt.

Key:
Test in all cases: thermal shift delta Tm vs DMSO control; higher = stronger stabilization (binding)
Settings in all cases: 12.5 µM; protein concentration 2 µM
LOC_OS01G01410-cb001 = tested on: LOC_OS01G01410-cb001
In short: (§1)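 Rice kinase domain constructs were expressed in E. coli, purified, and tested by differential scanning fluorimetry with compound added in DMSO. Each well of a 96-well plate held 19.5 μl of 2 μM kinase in 100 mM potassium phosphate pH 7.5, 150 mM NaCl, 10% glycerol and 5 × SYPRO Orange, and fluorescence was read from 25°C to 95°C at 0.05°C/s. The melting temperature shift is the mean of triplicates, taken against protein with DMSO alone after Boltzmann fitting.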

LOC_OS01G02750-cb003 = tested on: LOC_OS01G02750-cb003
In short: as §1

LOC_OS01G10900-cb004 = tested on: LOC_OS01G10900-cb004
In short: as §1

LOC_OS01G13800-cb001 = tested on: LOC_OS01G13800-cb001
In short: as §1

LOC_OS01G14860-cb001 = tested on: LOC_OS01G14860-cb001
In short: as §1

LOC_OS01G21960-cb002 = tested on: LOC_OS01G21960-cb002
In short: as §1

LOC_OS01G39600-cb002 = tested on: LOC_OS01G39600-cb002
In short: as §1

LOC_OS01G48390-cb002 = tested on: LOC_OS01G48390-cb002
In short: as §1

LOC_OS01G51400-cb002 = tested on: LOC_OS01G51400-cb002
In short: as §1

LOC_OS01G52050-cb004 = tested on: T1, LOC_OS01G52050-cb004
T1 sequence (whole entry): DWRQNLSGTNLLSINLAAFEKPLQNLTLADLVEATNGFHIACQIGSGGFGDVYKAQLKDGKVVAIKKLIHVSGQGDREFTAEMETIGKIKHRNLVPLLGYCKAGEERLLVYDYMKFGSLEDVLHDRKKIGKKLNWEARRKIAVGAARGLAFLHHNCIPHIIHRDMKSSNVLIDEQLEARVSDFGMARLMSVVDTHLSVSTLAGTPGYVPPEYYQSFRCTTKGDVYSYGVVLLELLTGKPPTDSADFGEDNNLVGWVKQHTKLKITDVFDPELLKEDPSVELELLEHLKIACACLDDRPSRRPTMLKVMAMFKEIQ
In short: as §1

| SMILES | thermal shift delta Tm (LOC_OS01G01410-cb001) | thermal shift delta Tm (LOC_OS01G02750-cb003) | thermal shift delta Tm (LOC_OS01G10900-cb004) | thermal shift delta Tm (LOC_OS01G13800-cb001) | thermal shift delta Tm (LOC_OS01G14860-cb001) | thermal shift delta Tm (LOC_OS01G21960-cb002) | thermal shift delta Tm (LOC_OS01G39600-cb002) | thermal shift delta Tm (LOC_OS01G48390-cb002) | thermal shift delta Tm (LOC_OS01G51400-cb002) | thermal shift delta Tm (LOC_OS01G52050-cb004) |
| --- | --- | --- | --- | --- | --- | --- | --- | --- | --- | --- |
| C[C@H](CN(C)C)Oc1nc(Nc2cc3cccc(Cl)c3cn2)cnc1C#N | 0.28 °C | 1.3 °C | 0.44 °C | 0.1 °C | 0.9 °C | 1.95 °C | 0.03 °C | 4.18 °C | 0.08 °C | 1.79 °C |
| CCN1CCN(Cc2ccc(Nc3ncc(F)c(-c4cc(F)c5nc(C)n(C(C)C)c5c4)n3)nc2)CC1 | 1.5 °C | 2.83 °C | 4.97 °C | -0.66 °C | 7.4 °C | 3.11 °C | 0.45 °C | 1.47 °C | 0.13 °C | 1.08 °C |
| Cn1cc(-c2ccc3ncc(Cc4ccc5ncccc5c4)n3n2)cn1 | 0.75 °C | 0.95 °C | 6.36 °C | 0.22 °C | 0.23 °C | 0.62 °C | 0.86 °C | 1.24 °C | 0.47 °C | 0.62 °C |
| CNCc1ccc(-c2cc(-c3nc(-c4ccc(S(=O)(=O)C(C)C)cc4)cnc3N)on2)cc1 | 1.4 °C | 1.1 °C | 3 °C | 0.25 °C | 4.67 °C | 1.88 °C | 1.85 °C | 0.69 °C | 0.46 °C | 1.41 °C |
| COC(=O)c1ccc2c(c1)NC(=O)/C2=C(\Nc1ccc(N(C)C(=O)CN2CCN(C)CC2)cc1)c1ccccc1 [Nintedanib (BIBF 1120)] | 2.25 °C | -0.82 °C | 0.18 °C | -0.11 °C | 1.18 °C | 0.47 °C | 1.74 °C | 1.19 °C | 0.18 °C | 1.07 °C |
| CNC(=O)CN1CCC(Oc2cc3c(Nc4cccc(Cl)c4F)ncnc3cc2OC)CC1 [Sapitinib (AZD8931)] | 0.6 °C | 0.72 °C | 0.42 °C | -0.22 °C | 0.2 °C | 0.31 °C | 0.43 °C | 0.44 °C | -0.05 °C | 0.01 °C |
| FC(F)c1nc2ccccc2n1-c1nc(N2CCOCC2)nc(N2CCOCC2)n1 | 0.85 °C | 0.92 °C | 0.18 °C | 0.89 °C | -0.06 °C | 0.23 °C | 0.94 °C | 0.8 °C | 0.35 °C | 0.72 °C |
| COc1ccc(CNC(=O)Nc2ncc([N+](=O)[O-])s2)cc1 | 0.9 °C | 0.85 °C | 0.34 °C | 0.54 °C | 3.27 °C | 1.49 °C | -4.25 °C | 0.63 °C | -0.45 °C | 0.42 °C |
| C#Cc1cccc(Nc2ncnc3cc(OCCOC)c(OCCOC)cc23)c1 [Erlotinib] | 0.56 °C | 0.35 °C | 0.59 °C | 0.04 °C | 0.32 °C | 0.72 °C | 2.19 °C | 0.85 °C | -0.14 °C | 0.19 °C |
| Cc1nc(NC(=O)N2CCC[C@H]2C(N)=O)sc1-c1ccnc(C(C)(C)C(F)(F)F)c1 [Alpelisib (BYL719)] | 0.28 °C | 1.42 °C | 3.68 °C | -0.51 °C | -0.19 °C | 0.02 °C | -0.17 °C | 0.54 °C | 0.42 °C | 0.12 °C |
| CN1c2ccccc2C(=O)Nc2cnc(Nc3ccc(N4CCC(O)CC4)cc3)nc21 | 0.94 °C | 1.24 °C | 3 °C | -0.58 °C | 0.36 °C | 0.64 °C | 0.1 °C | 0.29 °C | 0.1 °C | 0.63 °C |
| Cc1ccc(C(=O)Nc2ccc(CN3CCN(C)CC3)c(C(F)(F)F)c2)cc1C#Cc1cnc2[nH]ncc2c1 [GZD824 Dimesylate] | 4.32 °C | 3.52 °C | 5.49 °C | -0.24 °C | 6.49 °C | 1.24 °C | 22.8 °C | 2.71 °C | 0.45 °C | 3.71 °C |
| CN1CCN(c2ccc3nc(-c4c(N)c5c(F)cccc5[nH]c4=O)[nH]c3c2)CC1 [Dovitinib (TKI-258) Dilactic Acid] | 5.85 °C | 2.07 °C | 4.46 °C | -0.49 °C | 1.65 °C | 3.5 °C | 4.66 °C | 3.4 °C | 0.79 °C | 6.33 °C |
| CN(c1ncccc1CNc1nc(Nc2ccc3c(c2)CC(=O)N3)ncc1C(F)(F)F)S(C)(=O)=O | 1.79 °C and 2.31 °C | 3.54 °C and 4.36 °C | 1.71 °C and 2.09 °C | -0.44 °C and -0.69 °C | 4.96 °C and 3.99 °C | 2.13 °C and 2.41 °C | 8.29 °C and 12.3 °C | 2.62 °C and 2.82 °C | 1.29 °C and 1.71 °C | 5.25 °C and 6.24 °C |
| Cc1csc(-c2nnc(Nc3ccc(Oc4ncccc4-c4ccnc(N)n4)cc3)c3ccccc23)c1 | 1.65 °C | 0.49 °C | 0.46 °C | 0.28 °C | 0.97 °C | 1.99 °C | 1.72 °C | 1.04 °C | 0.22 °C | 1.54 °C |
| CN(C)Cc1cccc(N/C(=C2\C(=O)Nc3cc(C(N)=O)ccc32)c2ccccc2)c1 | -0.11 °C | 0.69 °C | 1.98 °C | -0.09 °C | 0.65 °C | 0.45 °C | 0.07 °C | 0.48 °C | 0.08 °C | 0.86 °C |
| CCc1cccc(CC)c1NC(=O)N1Cc2[nH]nc(NC(=O)c3ccc(N4CCN(C)CC4)cc3)c2C1 | 0.31 °C | 0.54 °C | 0.87 °C | -0.49 °C | 0.31 °C | 0.34 °C | 2.21 °C | 0.01 °C | 0 °C | 0.17 °C |
| OC(c1cc(-c2ccc(Cl)cc2)nc2ccccc12)C1CCCCN1 (stereo not given) [Vacquinol-1] | 0.1 °C | 1.71 °C | 0.31 °C | 1.34 °C | 0.11 °C | 1.18 °C | -0.2 °C | 0.86 °C | 0.34 °C | 0.54 °C |
| O=C(Nc1cccc(Cl)c1)Nc1ncc(CCNc2ncnc3ccsc23)s1 [SNS-314 Mesylate] | 3.62 °C | 3.42 °C | 2.72 °C | 0.91 °C | 2.61 °C | 2.26 °C | 2.71 °C | 1.79 °C | 0.41 °C | 4.19 °C |
| Clc1ccc(C2(c3ccc(-c4cn[nH]c4)cc3)CCNCC2)cc1 | 0.09 °C | 0.73 °C | 0.17 °C | 0.44 °C | 0.54 °C | 0.46 °C | -0.39 °C | 0.45 °C | 0 °C | 0.38 °C |
